EBV LMP1 NFkB – Epstein-Barr LMP1 NF-kappaB reporter inhibition. LMP1-induced NF-kappaB luciferase reporter cells, luminescence. inhibition, % at 12.5 µM. hit rate 0.69% among 350,000. AID 504558; in the data active means inhibition above about 41%;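 further: 0% = neutral control wells and 100% = reference inhibitor control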
KKLEB tox – CF airway cell cytotoxicity counter-screen | KKLEB CF airway cells viability, ATPlite luminescence, overnight; hits give low values; cells stimulated with P. aeruginosa culture filtrate | activity change (cytotoxicity), % at 5 µM | hit rate 0.36% among 360,000 | AID 602141;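 active means corrected activity change at or below -50% at 5 µM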
CF NFkB block – blocks PAF-induced NF-kB reporter in cystic fibrosis cells. inhibition, % at 5 µM. hit rate 0.86% among 360,000. AID 588850. KKLEB NF-kB-GFP reporter, GFP fluorescence overnight;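 active means at least 50% inhibition at 5 µM, scaled per plate between neutral and stimulator controls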;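 further: PAF is a Pseudomonas aeruginosa culture filtrate used as stimulus; plate controls were PAF-stimulated DMSO wells for no effect and unstimulated DMSO wells for full effect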
Peg3 promoter – inhibitors of Peg3 promoter; HeLa PEG-Prom luciferase reporter, luminescence, overnight; inhibition, % at 20 µM; hit rate 1.7% among 360,000; AID 588405;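 active means inhibition of at least 50% at 20 µM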
TRPM1 prom inh – reduces MITF-dependent TRPM1 promoter luciferase signal. SK-MEL-5 TRPM1 promoter luciferase, 24 h. inhibition, % at 12.5 µM. hit rate 0.83% among 330,000. AID 488899;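 active means mean inhibition across replicates of 60% or more, whatever share of single replicates reaches that level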
HIF-2a inh – inhibitors of HIF-2a; 786-0 RCC cells HIF-2a reporter, luciferase luminescence, overnight; inhibition, % at 18.8 µM; hit rate 0.72% among 360,000; AID 624352;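 active means inhibition of the luminescence signal of 40% or more relative to plate controls, in a single-dose primary screen at 18.75 µM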
Active calls of the source: *; . = no result given. Sampled rows, rich in hits. Any-hit rate of the full collection: about 3%.

SMILES | EBV LMP1 NFkB | KKLEB tox | CF NFkB block | Peg3 promoter | TRPM1 prom inh | HIF-2a inh
CCCNC(=O)C1(C)CCCN(C(=O)c2ccc3ccccc3c2)C1 (configuration not stated) | . | -1 | 13 | -8 | . | 8
C[C@@H]1CN([C@H](C)CO)C(=O)CCCn2nncc2CO[C@H]1CN(C)Cc1ccccc1 | 4 | 4 | -8 | -4 | . | 1
Cc1cc(C)cc(NC(=S)NCc2ccc3[nH]c4c(c3c2)CCCC4)c1 | -11 | -1 | -1 | 67* | 9 | 0
OC[C@@H]1[C@@H](c2ccc(Cl)cc2)C(c2ccccc2)=NN1c1ccccc1 | -1 | -6 | 22 | 19 | 7 | 11
COCc1cc(CN2CCCC2)c(O)c2ncccc12 | 13 | 4 | -17 | 20 | 27 | 20
COc1cc2[nH]c(=O)c(C(=O)NCc3ccc(C)cc3)c(O)c2cc1OC | -2 | -7 | 2 | -10 | . | -9
CCC(C)n1c(=S)[nH]c2c(sc3ccc([N+](=O)[O-])cc32)c1=O (configuration not stated) | -3 | -50 | 54* | 10 | 12 | 4
Cc1ccc(C)c(S(=O)(=O)N2CCN(CC(=O)N3CCc4ccccc4C3)CC2)c1 | 57* | -1 | 7 | 3 | 1 | 21
N/C(Cc1ccc(Cl)cc1)=N\OC(=O)c1cccc2ccccc12 | -23 | 1 | 4 | 111* | 1 | -16
CC1(c2ccccc2)NC(=O)N(CC(=O)Nc2ccc(S(=O)(=O)NC3=NCCCCC3)cc2)C1=O (configuration not stated) | -1 | 4 | -13 | -7 | -3 | 11
COCCn1c(C)cc(C(=O)COC(=O)c2ccc[nH]c2=O)c1C | 38 | 2 | 11 | 52* | 15 | 31
CN1CCc2cc3c(c4c2[C@H]1[C@H](O)c1ccccc1-4)OCO3 | -30 | 8 | -349 | 66* | 5 | 32
CC(=O)c1c(C)[nH]c(C(=O)Nc2nc(-c3ccc(-c4ccccc4)cc3)cs2)c1C | 23 | -27 | 78* | 103* | -5 | -73
CCOc1cc(/C=N\NC(N)=O)cc(Br)c1OC(C)C | 4 | -2 | 10 | 56* | -1 | 8
CCOC(=O)c1c(-c2ccccc2)nnn1-c1nc(OCC)nc(N2CCCCC2)n1 | 13 | 10 | 4 | 53* | 17 | 9
Cc1cc(SCC(=O)N/N=C/c2ccc(O)cc2O)nc2ccccc12 | 31 | -1 | 1 | 54* | 36 | 14
CCN(CC)C(=O)c1ccc2c3c(cccc13)C(=O)N(CCc1ccc(OC)c(OC)c1)C2=O | 0 | -6 | 4 | 60* | 26 | 3
O=C1CSC(c2ccc(F)cc2)N1c1nc2ccccc2s1 (configuration not stated) | 62* | 9 | -20 | -9 | 2 | -72
O=C(c1ccncc1)N1CCN(c2cc(-c3ccccc3)nc3cc(-c4cccc(Cl)c4)nn23)CC1 | 12 | -7 | 4 | 47 | . | -26
Cn1c(CCN2CCN(c3ccccn3)CC2)nc2cc(NC(=O)COc3ccc(Cl)cc3)ccc21 | 24 | -12 | 23 | 52* | 58 | 22
Cc1ccc(C(=O)C[n+]2cc(-c3ccc(C)cc3)n3c2CCCCC3)cc1 | 30 | -10 | 8 | 14 | 76* | -9
C=CCSc1nnc(CCCCCN2C(=O)c3cccc4cccc(c34)C2=O)o1 | 59* | -4 | -15 | 25 | 38 | -16
CCN(CC)CC(C)(C)C(=O)/C=C/c1ccc(/C=C/C(=O)C(C)(C)CN(CC)CC)cc1 | 91* | -66* | 92* | 102* | 93* | 91*
CCOC(=O)c1c(C)[nH]c(C(=O)N/N=C\c2ccccc2O)c1C | 52* | -12 | 10 | -71 | 19 | -301
CCOC(=O)C(=O)N(C)c1c(CC)nc2c(OCc3ccc(OC(F)F)cc3)cccn12 | . | 5 | -9 | -6 | . | 13
SMILES | EBV LMP1 NFkB | KKLEB tox | CF NFkB block | Peg3 promoter | TRPM1 prom inh | HIF-2a inh
COc1ccc(S(=O)(=O)Nc2ccccc2C(F)(F)F)cc1 | 3 | 3 | 15 | 21 | 14 | 20
COc1cccc(/C=N/NC(=O)CN2CC(c3ccccc3)CC2=O)c1OC (configuration not stated) | 75* | -17 | -12 | 0 | 94* | 13
CCOC(=O)CCc1nc2ccccc2[nH]1 | 0 | -7 | -10 | -5 | -2 | -31
CN(Cc1ccccc1)S(=O)(=O)c1ccc(Cl)c(C(=O)N2CCOCC2)c1 | 9 | 10 | -6 | 6 | . | 6
COc1ccc(NC(=O)N(C)C[C@H]2Oc3ccc(NC(=O)Nc4ccc5c(c4)OCO5)cc3C(=O)N([C@H](C)CO)C[C@@H]2C)cc1 | -5 | 10 | 4 | -6 | -5 | -3
CCCCCCCn1c2c(c(=N)c3ccccc31)CCC2 | 21 | -29 | 39 | 34 | 86* | -18
Cc1ccc(C2(SCC(N)C(=O)O)c3ccccc3-c3ccccc32)cc1 (configuration not stated) | -2 | 3 | 2 | 18 | -2 | 11
CCCN1C(=O)C(=O)c2cc(C)ccc21 | 2 | 5 | -1 | -4 | -15 | 3
COc1ccc(-c2nc3ccccc3[nH]2)cc1 | 30 | -18 | -10 | -21 | -3 | -40
CCNC(=O)C1CCCN(C(=O)c2ccc(C(F)(F)F)cc2)CC1 (configuration not stated) | . | -2 | -12 | -1 | . | 7
COc1ccc(-n2c(SCC(=O)Nc3sc4c(c3C#N)CCCC4)nnc2-c2ccccc2OC)cc1 | 1 | -15 | -1 | 30 | 9 | 14
CCC1(CC)CNC(=O)NC1 | -2 | -1 | 17 | -9 | 1 | 0
CCCS(=O)(=O)NC(=O)C1(C)CCN(C(=O)c2ccc(C#N)cc2)C1 (configuration not stated) | . | 1 | -2 | -8 | . | 16
CCOC1=C2[C@H](c3ccc(CC)cc3)N(S(=O)(=O)c3ccc(C)cc3)C[C@H]2C(C#N)(C#N)C(C#N)(C#N)C1 | . | -26 | 34 | 89* | . | 62*
O=C(Nc1cnns1)Oc1ccccc1 | 2 | 13 | -32 | 11 | . | 7
O=C(N/N=C/c1ccc(F)cc1)c1c(O)c2ccccc2[nH]c1=O | 29 | -44 | 46 | 28 | 63* | -4
Cc1ccccc1OCCNc1cc(N2CC(C)NC(C)C2)ccc1[N+](=O)[O-] (configuration not stated) | -14 | -2 | 16 | 81* | -6 | -16

Screening results as filed in PubChem BioAssay.
